A short description of the assay: activators of LNCaP cell differentiation, retest, confirmation, side scatter shift, flow cytometry (AID 1069).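 Further: LNCaP human prostate cancer cells in low-serum medium with charcoal-stripped FBS; percent of cells with raised granularity gated so DMSO controls show 10%.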 To be noted: 4 d, side scatter shift, at 10 µM, stronger effect = higher value.
With `O=C(NCC1CCCO1)C1CC(c2ccc(Cl)c(Cl)c2)=NO1` (stereo not drawn), the side scatter shift came out at 2.4%.
For `Cc1ccc(C2=Nc3ccccc3NC(C)(c3ccc(C)o3)C2)o1` (stereo not drawn), the side scatter shift worked out at 10.1%.
The result for `O=C(CSc1c[nH]c2ccccc12)N1CCOCC1` reads 4.25%.
For `COc1ccc(CCNC(=O)C2CCN(Cc3nc(-c4cccc(Cl)c4)oc3C)CC2)cc1OC`, the side scatter shift turned out to be 12.2%.
For `Cc1ccc2c(c1)NC(=O)C(CC(=O)NCCCN1CCN(c3cc(Cl)ccc3C)CC1)O2` (stereo not drawn), the side scatter shift came to 7.35%.
In the case of `CCCCCn1c(=N)n(CC(O)COc2ccccc2OC)c2ccccc21` (stereo not drawn), the side scatter shift was 25.1%.
Turning to `Cc1cccc(OCCn2c(=O)n(C)c3ccccc32)c1`, the side scatter shift turned out to be 4.5%.
Then `Cc1cc(=O)n2nc(N3CCCC(C(=O)NCc4ccco4)C3)sc2n1` (stereo not drawn), with 4.75%; and `N#CC(C(=O)c1ccco1)c1ccccn1` (stereo not drawn), with 10.3%; and `O=C(Cn1ccc2ccccc2c1=O)NCCC(=O)N1CCN(c2cccc(C(F)(F)F)c2)CC1`, with 2.4%.
The result for `COc1ccc(-c2cc3c(=O)n(CC(=O)NC4CCN(Cc5ccccc5)CC4)ncn3n2)cc1` reads 5.5%; that for `O=C(Cn1cnc2ccccc2c1=O)NCCC(=O)N1CCN(c2ccccc2)CC1`, 4%; that for `COc1ccc(Cl)cc1N1CCN(CCNC(=O)Nc2ccccc2C)CC1`, 3.25%.
As for `COc1cc2c(C(=O)NCCCN3CCN(c4cccc(Cl)c4)CC3)cn(C)c(=O)c2cc1OC`, the side scatter shift was found to be 15.4%.
The result for `Cc1oc(-c2ccc(Cl)cc2)nc1CN1CCC(C(=O)NCCCN2CCOCC2)CC1` reads 27.7%; that for `Cc1cccc(-c2nc(CN3CCCC(C(=O)NC4CCCCCC4)C3)c(C)o2)c1` (stereo not drawn), 10.8%.
Then `CCOC(=O)N1CCN(C(=O)CCc2c(C)nc3c(c(C)nn3-c3ccc(C)c(C)c3)c2C)CC1`, with 6.6%; and `CCC(CC)C(=O)Nc1cccc(C(=O)NCc2ccco2)c1`, with 6%; and `CN1CCN(CCCNC(=O)c2cc3c(-c4ccc(Cl)cc4)nn(C)c3s2)CC1`, with 57%.
Then `Cc1oc(-c2ccc(Cl)cc2)nc1CN1CCCC(C(=O)NCc2cccnc2)C1` (stereo not drawn), with 7.2%.
Take `Cc1ccc(C)c2[nH]c(=O)c(CN(CCN3CCCC3)C(=O)Nc3cccc(Cl)c3)cc12`: the side scatter shift worked out at 49.6%.
Then `COc1ccc(S(=O)(=O)Nc2ccc(F)c(Cl)c2)cc1OC`, with 6.75%; and `CCOc1ccc(-c2cc(C(=O)NCCCN3CCN(CC)CC3)c3ccccc3n2)cc1`, with 73%.
The result for `COc1ccc(-n2c(C)nc3c(cnn3-c3ccc(Cl)cc3)c2=O)cc1` reads 5.6%; that for `COc1ccc(-c2ccc(-c3noc(-c4ccccc4)n3)c(OC)n2)cc1`, 22.5%; that for `Cc1cc2c(=O)n(CC(=O)N3CCN(c4ccccc4)CC3)cnc2s1`, 5.8%.
Then `Cc1nc2ncnn2c(C)c1CCC(=O)NCCCN1CCN(c2cccc(Cl)c2)CC1`, with 8.55%; and `O=S(=O)(Nc1cccc2ncccc12)c1cccs1`, with 5.95%; and `COc1ccc(-n2c3c(cc(C(=O)N4CCC(C)CC4)c2=O)C(=O)CC(C)(C)C3)cc1`, with 1.8%.
Turning to `O=C(Cc1ccc(-n2cccc2)cc1)NCc1cccs1`, the side scatter shift was determined as 13.2%.
The result for `Cc1noc(C)c1S(=O)(=O)N1CCC(C(=O)NCCN2CCC(C)CC2)CC1` reads 4.95%; that for `CCOc1ccc2ccccc2c1C(=O)N1CCN(c2ccccc2)CC1`, 1.7%; that for `COc1ccc(/C=N/c2nc3ccccc3n2C)cc1OC`, 6.6%.
With `CN(C(=O)c1ccccn1)c1nnc(-c2cccnc2)s1`, the side scatter shift worked out at 2.1%.
Then `Cc1ccc(-c2noc(CCC(=O)NC3CCN(Cc4ccccc4)CC3)n2)cc1`, with 4.5%; and `Cc1nc2c3cnn(-c4ccccc4)c3ncn2n1`, with 1.75%; and `O=c1cc(N2CCN(c3ccc(F)cc3)CC2)[nH]c(=O)n1C1CCCCC1`, with 5.4%.
In the case of `CCOC(=O)C1CCCN(C(=O)Cn2cccc2C(=O)c2ccccc2)C1` (stereo not drawn), the side scatter shift is 2.5%.

These data come from PubChem BioAssay AID1069 (NMMLSC, 2008).
